Measurements taken from ChEMBL document CHEMBL3988442, “University of Dundee, Small-Polar-MMV Screening Library” (2021).
About 13,000 (27%) of roughly 48,000 compounds showed an effect of 50% or more. The list shows a part of the results.

Each molecule was assayed on Wolbachia pipientis (assay: Anti-Wolbachia Cell-Based Screen). Settings: 5 µM.
Format: functional
Parameters: scale not given: in the data most compounds retested in dose-response had high values
In the case of Cn1cc(CN2CCc3ncnc(C4CCOC4)c3CC2)cn1 (centres undefined), the “Percent Effect” value is reported as 2.928%. CCn1cnnc1CN(C)C(=O)C1CCC(=O)N(CC2CCCCC2)C1 (centres undefined) was tested, and the “Percent Effect” value was 6.192%. With Cc1ccc(CN2Cc3nccn3CC(Cn3cncn3)C2)s1.O=C(O)C(F)(F)F (centres undefined) the “Percent Effect” value was 96.42%. In the case of CC(C)Nc1ncnc2c1CCN(C(=O)[C@H]1CCCO1)CC2, the “Percent Effect” value is reported as 89.47%. O=C1CC2(CCCCN2C(=O)c2cccs2)CN1CC1CC1 (centres undefined) was tested, and the “Percent Effect” value was 78.16%. For Cc1nnc(NCC(c2ccco2)N(C)C)c(C#N)c1C (centres undefined), the “Percent Effect” value was 0.3665%. In the case of Cc1cc(Nc2ccc(F)cn2)cc(C2CCN(Cc3ncc[nH]3)C2)n1 (centres undefined), the “Percent Effect” value is reported as 87.11%. With Cc1cnc(N2CCOC3(COCCN(c4nccs4)C3)C2)nc1 (centres undefined) the “Percent Effect” value was 7.245%. With CCCN(Cc1cnn(C)c1)S(=O)(=O)c1cccc(F)c1C#N the “Percent Effect” value was 103.9%. With COc1cccc2[nH]cc(CCNC(=O)N3CCOCC3C3CC3)c12 (centres undefined) the “Percent Effect” value was -14.93%. In the case of CC(C)CN1CCNC(=O)C12CCN(S(=O)(=O)c1ccc(F)cc1)CC2, the “Percent Effect” value is reported as -14.33%. Cc1ccc(C)c(OCCNC(=O)C2CCOC2)c1 (centres undefined) was tested, and the “Percent Effect” value was -7.675%. With COCCCN1CCCN(C(C)C(=O)Nc2ccnn2C(C)C)CC1 (centres undefined) the “Percent Effect” value was -2.846%. Cn1cc(CN2CCc3ncnc(N4CCOCC4)c3CC2)cn1.O=C(O)C(F)(F)F.O=C(O)C(F)(F)F.O=C(O)C(F)(F)F was tested, and the “Percent Effect” value was -9.324%. For COC(=O)c1cc(NC(=O)CCc2cscn2)ccc1C, the “Percent Effect” value was -13.27%. In the case of CCN1C(=O)C2(CCOCC2)c2cc(NC(=O)c3cnccn3)ccc21, the “Percent Effect” value is reported as -0.09306%. In the case of O=C1NC(c2ccccc2)=N[C@@]12CC[C@@H]1CN(Cc3ccoc3)C[C@@H]12, the “Percent Effect” value is reported as -8.675%. In the case of Cc1csc(C2CCCCN2C(=O)c2c[nH]c(C)n2)n1 (centres undefined), the “Percent Effect” value is reported as 62.15%. For Cc1ccc(OCC(=O)NCc2ccccc2F)nc1, the “Percent Effect” value was -9.663%. With CCNC(=O)N1CC(c2nc(Cc3ccccc3)no2)C1 the “Percent Effect” value was -5.949%. CCOc1ccc(C#N)cc1NC(=O)N1CCCC(NC(=O)CC)C1 (centres undefined) was tested, and the “Percent Effect” value was -6.604%. With Cc1ccc(C)c(OCc2nnc(SCC3CCCN(C)C3)o2)c1 (centres undefined) the “Percent Effect” value was -6.886%. COc1ccc(CN(C)c2nccc(-c3cn(C)nc3C)n2)cc1 was tested, and the “Percent Effect” value was -45.72%. In the case of Cc1oc(-c2ccsc2)nc1CC(=O)NCCS(C)(=O)=O, the “Percent Effect” value is reported as -2.536%. In the case of O=C1Nc2ccccc2CC12CCCN2Cc1ccc(F)cc1 (centres undefined), the “Percent Effect” value is reported as 106.5%. For OC1CCN([C@@H]2CCN(c3nc(-c4ccccc4)no3)C[C@H]2O)CC1, the “Percent Effect” value was -5.249%. CC(C)c1cc(C2CCCN2C(=O)CN2C(=O)OC(C)(C)C2=O)no1 (centres undefined) was tested, and the “Percent Effect” value was 116.9%. With CC(C(=O)N(C)Cc1ccco1)n1cncn1 (centres undefined) the “Percent Effect” value was 14.16%. In the case of Cc1nn(C)c2nc(N(C)CCN(C)C)sc12, the “Percent Effect” value is reported as -12.15%. For Cc1noc(C)c1CS(=O)(=O)CC(=O)N(C)Cc1cccc(F)c1, the “Percent Effect” value was -54.06%. With O=C(NCC1(Sc2ccccc2)CC1)c1ccc(=O)[nH]n1 the “Percent Effect” value was 98.28%. NC(=O)C1(CCCc2ccccn2)CCCN(CCO)C1 (centres undefined) was tested, and the “Percent Effect” value was 112.7%. In the case of c1cnn(CC2CCCN2c2ncnc3c2CCC3)c1 (centres undefined), the “Percent Effect” value is reported as -39.95%. COc1cc(Br)c(CNC2CCCNC2=O)cc1OC.Cl (centres undefined) was tested, and the “Percent Effect” value was -7.392%. Cc1ccc(OCCN(C)Cc2cscn2)cc1 was tested, and the “Percent Effect” value was -7.225%. In the case of CN(C)C(=O)N1C[C@@H]2CC[C@H](C1)N(Cc1nnc(-c3ccco3)o1)C2, the “Percent Effect” value is reported as 70.33%. COc1ccc2c(C)c(C(=O)NC3CCOCC3)oc2c1 was tested, and the “Percent Effect” value was -11.52%. With CCCc1nnc2sc(C3CCN(CCOC)CC3)nn12 the “Percent Effect” value was 91.66%. With Cc1cc(CNC(=O)N2CCN(C(C)c3cccnc3)CC2)c(C)o1 (centres undefined) the “Percent Effect” value was -1.868%. For CCc1nc2n(n1)CC(NCc1cc3ccccc3o1)CC2 (centres undefined), the “Percent Effect” value was -28.44%. For Cc1noc(C)c1CN1CC2(CCCCN2c2cncnc2)CC1=O (centres undefined), the “Percent Effect” value was 1.289%. For C1CC(CN2CCOCC3(CCN(C4CCOCC4)C3)C2)CCO1 (centres undefined), the “Percent Effect” value was -8.937%. For Cc1ncsc1C(=O)OCCN1CCCCCC1=O, the “Percent Effect” value was 115.8%. O=C(CCOc1ccccc1)NS(=O)(=O)Cc1ccccc1 was tested, and the “Percent Effect” value was -5.15%. For N#Cc1ccccc1CNC(C(=O)N1CCOCC1)c1ccccc1 (centres undefined), the “Percent Effect” value was -7.429%. With Cc1ccc(CSc2ncc(Br)c(C(=O)O)n2)cc1 the “Percent Effect” value was 104.9%. For COc1cc(NC(=O)NC2CCOCC2)ccc1N1CCOC1=O, the “Percent Effect” value was -14.6%. With Cl.NC(=O)COc1ccc(CNCc2ccc(F)c(F)c2)cc1 the “Percent Effect” value was -10.35%. COCCC(=O)NCc1cccnc1-n1cnc2ccccc21 was tested, and the “Percent Effect” value was -10.59%. For COCCCNC(=O)c1cc(-c2cnc(N(C)C)nc2)cn1CC1CC1.O=C(O)C(F)(F)F, the “Percent Effect” value was 117.6%. CCCc1nc(C)c(C(=O)NCCN2CCCCC2)s1 was tested, and the “Percent Effect” value was 125.3%. Cl.c1ccc(CNc2cc(C3CCCNC3)ccn2)nc1 (centres undefined) was tested, and the “Percent Effect” value was 70.58%. For CN(C)C(=O)CN1CCCC(CCCc2ccccn2)(C(N)=O)C1 (centres undefined), the “Percent Effect” value was 83.83%. COc1c(C2CCCN2C(=O)c2ccoc2)c(C)nn1C (centres undefined) was tested, and the “Percent Effect” value was 3.459%. Cc1cccc(NC(=O)c2cccc(OCc3nnnn3C)c2)n1 was tested, and the “Percent Effect” value was 73.29%. In the case of O=C(c1ccc(F)cc1)N1CCOC(c2nc(-c3ncccn3)no2)C1 (centres undefined), the “Percent Effect” value is reported as 124.8%. In the case of CC(C)c1noc(CNc2ccc(OC(F)F)cc2OC(F)F)n1, the “Percent Effect” value is reported as -33.16%. O=C(O)C(F)(F)F.O=C(O)C(F)(F)F.O=C(O)CN1CCC(F)(F)C2(CCN(c3ccccc3)C2)C1 (centres undefined) was tested, and the “Percent Effect” value was -5.23%. O=C(c1ccc(S(=O)(=O)NCC(F)F)cc1)N1CC[C@H]2CNC[C@H]21 was tested, and the “Percent Effect” value was -11.61%. In the case of Cn1cnnc1CC1CCN(Cc2nn(C)c3cccc(Cl)c23)CC1, the “Percent Effect” value is reported as -2.14%. For Cc1cncc(C(=O)N[C@@H]2CC[C@@H](N3CCOCC3)[C@@H]2O)c1, the “Percent Effect” value was 120%. With CN1CCc2nc(C3CCCN(C(=O)CC4CCCCC4)C3)ncc2C1 (centres undefined) the “Percent Effect” value was 117.4%. With CCS(=O)(=O)N1CCc2c(cccc2NCc2nc(C)c(C)o2)C1 the “Percent Effect” value was 13.37%. For CCOCCCNc1ncc(-c2cccc(F)c2)c(-c2nccn2C)n1, the “Percent Effect” value was 61.85%. With COCCn1ccc2c(NC(=O)c3n[nH]c4c3CCC4)cccc21 the “Percent Effect” value was 97.48%. In the case of COc1ncc(C(=O)N2CCC(c3nc(C)n4ccsc34)CC2)cn1, the “Percent Effect” value is reported as 120.4%. For CC(=O)N(C)c1nc(CN2CCN(Cc3nccn3C)CC2)cs1, the “Percent Effect” value was -41.34%. CC(c1cccnc1)N1CCN(C(=O)NCc2cnn(C)c2)CC1 (centres undefined) was tested, and the “Percent Effect” value was -9.128%. For N[C@H]1CN(S(=O)(=O)c2ccccc2)C[C@@H]1C1CC1, the “Percent Effect” value was -7.486%. With Cc1nc(CCC(N)=O)cc(C2CCNCC2)n1 the “Percent Effect” value was 77.84%. For CCc1cc(N(C)Cc2nonc2C)nc(N2CCOCC2)n1, the “Percent Effect” value was -1.429%. For C/C=C(\C)CN1C[C@H](NC(=O)c2cnc(O)cn2)C[C@H]1C(=O)NCC, the “Percent Effect” value was -10.14%. For COCCn1cnnc1Cn1ccnc1-c1ccccc1C, the “Percent Effect” value was -14.43%. For Cc1ccc2c(n1)N(CCN(C)C)CCN(C(=O)c1cscn1)C2.O=C(O)C(F)(F)F.O=C(O)C(F)(F)F, the “Percent Effect” value was 28.27%. In the case of Cc1cc(C)n(CC(=O)NC(Cc2ccsc2)c2ccccn2)c(=O)n1.Cl (centres undefined), the “Percent Effect” value is reported as -15.12%. In the case of O=C(NCCO)Nc1cccc(Cl)c1SC(F)F, the “Percent Effect” value is reported as 0.2889%. For COc1ccc(OCC(=O)n2nc(C)c(C)c2C)cc1, the “Percent Effect” value was 7.668%. O=C(N[C@@H]1CN(Cc2ccc(F)cc2)C[C@H]1O)c1cscn1 was tested, and the “Percent Effect” value was 113.4%. For COCC(=O)N1CC2(CCN(c3ccccc3)C2)C1, the “Percent Effect” value was 10.91%. With O=C(Cc1ccc(Br)s1)NCC(=O)Nc1cn[nH]c1 the “Percent Effect” value was -7.073%. CN(C)Cc1nnc2n1CCCN(C(=O)c1c[nH]cn1)C2 was tested, and the “Percent Effect” value was -1.146%. CN(Cc1ccccc1)C(=O)[C@@H]1Cc2[nH]cnc2CN1C was tested, and the “Percent Effect” value was 13.33%. For CN(Cc1cnn(C)c1)C(=O)c1cc2ccccc2c(=O)[nH]1, the “Percent Effect” value was -10.85%. For O=C1N(c2ccccc2)Cc2n[nH]c(=O)n21, the “Percent Effect” value was -1.221%. With CCN(Cc1ccncc1)C(=O)c1cn(CCCc2ccccc2)nn1 the “Percent Effect” value was -1.571%. For CCOC(=O)[C@]12CCCN(Cc3nccs3)C[C@H]1CN(CC(C)C)C2.O=C(O)C(F)(F)F.O=C(O)C(F)(F)F, the “Percent Effect” value was 11.11%. With CCOCC(=O)NCC(Cc1cccc(F)c1)n1cccc1 (centres undefined) the “Percent Effect” value was 6.887%. In the case of CC(C)c1ccc(CC2(C)Cc3cc(CC(=O)O)ccc3O2)cc1 (centres undefined), the “Percent Effect” value is reported as 103.5%. With Cc1nccc(N2CCCC(C)(c3[nH]ncc3C(N)=O)C2)n1 (centres undefined) the “Percent Effect” value was 108.3%. Cc1nnsc1C(=O)N1CCCCC1c1cc2nc(C)c(C)c(O)n2n1 (centres undefined) was tested, and the “Percent Effect” value was 136.2%. For Cc1cc(C)n(C2CN(C(=O)CN3C(=O)CSc4ccccc43)C2)n1, the “Percent Effect” value was 2.557%. In the case of CC(c1ccncc1)N(C)C(=O)NCCOc1ccc(C#N)cc1 (centres undefined), the “Percent Effect” value is reported as 100.4%. Cc1nc(S(=O)(=O)CCn2cccn2)n(C2CCCC2)c1C was tested, and the “Percent Effect” value was -3.165%. With CCc1n[nH]c(C2CN(C(=O)c3cnns3)CCO2)n1 (centres undefined) the “Percent Effect” value was -10.08%. CC(C(=O)NCc1ccnc(N2CCN(C)CC2)c1)n1cccn1 (centres undefined) was tested, and the “Percent Effect” value was -2.51%. Cn1cc(S(=O)(=O)Nc2ccc3[nH]c(C4CCC4)nc3c2)cn1 was tested, and the “Percent Effect” value was -3.023%. For O=C(Cc1ccsc1)N1CCC(n2nc(-c3ccco3)ccc2=O)CC1, the “Percent Effect” value was -9.761%. In the case of Cc1cc(CNC(=O)N2CCc3ccccc32)on1, the “Percent Effect” value is reported as 8.57%. In the case of COc1cc(C(=O)NCC2(N(C)C)CCN(C)CC2)c2ccccc2n1, the “Percent Effect” value is reported as 126.6%. With COCC(=O)N1CCN(C(=O)CCc2ccsc2)CC1 the “Percent Effect” value was -13.91%. For Cc1ccc2nc(NCCCN3CCCCCC3=O)n(C)c(=O)c2c1, the “Percent Effect” value was 5.904%. Cn1ncc2c(NCCOCc3ccccc3)nc(C3CCCC3)nc21 was tested, and the “Percent Effect” value was 18.15%. CC(C)Sc1ccc(N2CCN(Cc3ccccn3)CC2)nn1 was tested, and the “Percent Effect” value was 14.48%. With Clc1cccc(-c2cccc(N3CCC(NC4CCOCC4)CC3)c2)c1 the “Percent Effect” value was 91.89%.
